Ten compounds from PubChem BioAssay can be followed below.

Assay [1] in a line: resazurin metabolic signal in HepG2 cells – cell-based, resazurin fluorescence, 24 h, PK04 Diversity Set, profiling panel (AID 1172). Note: test concentration not given here. The note with it: HepG2 viability, higher = more signal. Background: The colour change of resazurin is a common sign of viable cells or microbes.
Assay [2] is described as follows: budding yeast growth changes without added modifier – OD600, strain BY4716, 24 h, basal condition, primary screen (AID 1173). The note with it: S. cerevisiae BY4716 growth, OD600, 24 h; higher = more signal, called active from +8 up or from −8 down.
Assay [3] can be described thus: viability profiling in MM1S myeloma cells – cell-based, resazurin fluorescence, basal, 24 h, PK04 Diversity Set, profiling panel (AID 1174).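 Note: MM1S multiple myeloma cell line; test concentration not given here.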 The note with it: higher = more signal, called active from +8 up or from −8 down.
The target of assay [4] is Dihydroorotate dehydrogenase (quinone), mitochondrial (Plasmodium falciparum (isolate 3D7)) (UniProt Q08210). Put plainly: inhibition of P. falciparum DHODH – biochemical, C-terminal His tag, absorbance 600 nm, primary screen (AID 1175).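 Note: recombinant parasite enzyme with a five histidine tag at its C terminus; test concentration not given here.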 The note with it: PfDHODH enzyme, DCIP absorbance 600 nm; higher = more signal, called active from +8 up or from −8 down.
Assay [5] can be described thus: inhibition of PAO1 biofilm formation – strain PAO1, LB-PBS medium, absorbance 600 nm, primary screen (AID 1176). Note: test concentration not given here. The note with it: P. aeruginosa PAO1 growth/biofilm, A600, 12 h; higher = more signal.
Assay [6] can be described thus: growth modulation of vineyard yeast isolate – strain RM11-1a, OD600, basal, 24 h, primary screen (AID 1177).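 Note: cultures grown under basal conditions with no added stressor; test concentration not given here.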 The note with it: S. cerevisiae RM11-1a growth, OD600, 24 h; higher = more signal, called active from +8 up or from −8 down.
A short description of assay [7]: growth of efflux-deficient E. coli DRC39 – strain DRC39, OD650, 24 h, E. coli filamentation inducers, primary screen (AID 1178).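 Note: growth measured as culture turbidity by optical density at 650 nm; test concentration not given here.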 The note with it: E. coli DRC39 acrAB, higher = more signal, called active from +8 up or from −8 down.
Assay [8] in a line: growth of efflux-deficient E. coli DRC39 – strain DRC39, OD650, 48 h, E. coli filamentation inducers, primary screen (AID 1179).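 Note: screen aims at cell division blockers that make cells filament.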 The note with it: E. coli DRC39 delta-acrAB growth, higher = more signal, called active from +8 up or from −8 down.
Assay [9] in a line: viability profiling in RPMI8226 myeloma cells – cell-based, resazurin fluorescence, basal, 24 h, PK04 Diversity Set, profiling panel (AID 1180).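 Note: RPMI8826 multiple myeloma cell line at 5000 cells per well; test concentration not given here.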 The note with it: higher = more signal.
Assay [10] deals with E3 ubiquitin-protein ligase XIAP (Homo sapiens) (UniProt P98170). Put plainly: small molecules binding XIAP protein – biophysical, small-molecule microarray, fluorescence 635 nm, primary screen (AID 1181).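 Note: score merges 667 nm emission and signal to noise over triplicate slides.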 The note with it: higher = more signal.

Activity calls are given as the source filed them. Unless noted, the rule behind the calls is not given here.

Chain of Dihydroorotate dehydrogenase (quinone), mitochondrial (Plasmodium falciparum (isolate 3D7)) (Q08210 whole entry, looked up): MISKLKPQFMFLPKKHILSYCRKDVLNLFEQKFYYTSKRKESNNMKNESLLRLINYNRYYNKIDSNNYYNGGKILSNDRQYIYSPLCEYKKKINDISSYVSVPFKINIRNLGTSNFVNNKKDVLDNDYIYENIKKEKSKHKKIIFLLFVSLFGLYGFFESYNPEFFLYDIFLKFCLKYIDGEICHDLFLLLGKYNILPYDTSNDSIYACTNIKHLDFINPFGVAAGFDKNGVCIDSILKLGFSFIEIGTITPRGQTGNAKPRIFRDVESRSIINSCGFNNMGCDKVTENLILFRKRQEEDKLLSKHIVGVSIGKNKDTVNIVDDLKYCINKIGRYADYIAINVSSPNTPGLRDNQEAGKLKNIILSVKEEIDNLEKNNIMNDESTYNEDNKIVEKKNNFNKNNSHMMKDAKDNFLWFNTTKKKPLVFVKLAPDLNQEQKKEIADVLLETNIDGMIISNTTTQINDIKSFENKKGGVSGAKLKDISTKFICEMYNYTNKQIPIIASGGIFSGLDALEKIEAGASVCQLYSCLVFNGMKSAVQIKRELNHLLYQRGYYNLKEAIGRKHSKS
Chain of E3 ubiquitin-protein ligase XIAP (Homo sapiens) (P98170 whole entry, looked up): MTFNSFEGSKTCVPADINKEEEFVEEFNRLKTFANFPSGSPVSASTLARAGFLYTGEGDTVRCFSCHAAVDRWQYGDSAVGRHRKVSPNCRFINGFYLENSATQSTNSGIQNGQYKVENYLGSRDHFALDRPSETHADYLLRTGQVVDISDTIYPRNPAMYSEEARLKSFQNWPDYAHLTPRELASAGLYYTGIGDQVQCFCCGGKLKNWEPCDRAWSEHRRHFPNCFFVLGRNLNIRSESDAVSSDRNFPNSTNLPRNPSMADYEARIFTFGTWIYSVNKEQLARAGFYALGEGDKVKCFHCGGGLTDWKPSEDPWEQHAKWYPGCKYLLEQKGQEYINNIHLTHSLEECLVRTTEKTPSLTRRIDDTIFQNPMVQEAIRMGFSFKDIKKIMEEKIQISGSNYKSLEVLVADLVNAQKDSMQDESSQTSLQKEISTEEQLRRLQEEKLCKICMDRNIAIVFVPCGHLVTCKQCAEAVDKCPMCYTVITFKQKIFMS

With `C=CCC(OC(C)=O)[C@@H]1[C@@H](N(Cc2cc3ccccc3o2)C(=O)c2ccc(-c3ccccc3)cc2)c2cc(OCCCO)ccc2N1C(=O)Cc1ccc2ccccc2c1` (stereo not given in full), the z-score in assay [1] was -0.795; in [2] it was 0.692 (inactive); in assay [3] it was 0.548 (inactive); in [5] it was 0.0793 (inactive); in assay [6], 0.854 (inactive); in assay [7], 1.15 (inactive). For the same compound, the z-score in [8] is 0.682 (inactive); in assay [9] it was 1.13. Besides, the figures for the composite z-score in assay [4] and in assay [10] were 0.22 (inactive) and -0.239, respectively.
Consider `C=CCC(OC(C)=O)[C@@H]1[C@@H](N(Cc2ccc(-c3cccc(C(F)(F)F)c3)o2)C(=O)c2ccc(C)cc2)c2cc(OCCCO)ccc2N1C(=O)c1ccc2ccccc2n1` (stereo not given in full), for which the z-score in assay [1] was 0.347; in assay [2], -0.304 (inactive); in [3], 0.0003 (inactive); in assay [5], -0.325 (inactive); in assay [6] it was -0.0057 (inactive); in [7], -0.379 (inactive). For the same compound, the z-score was 0.317 (inactive) in assay [8] and -0.37 in assay [9]. For the same compound, the figures for the composite z-score in assay [4] and in assay [10] were -1.35 (inactive) and 0.265, respectively.
`C=CCOC(=O)[C@@H]1[C@H]2C(=O)O[C@H](c3ccccc3)[C@H](c3ccccc3)N2[C@H](c2ccc(OCCOC(=O)[C@H]3C[C@H]4C(=O)N[C@@H](CC(C)C)C(=O)N4[C@H]3c3cccc(OCCO)c3)cc2)[C@@]12C(=O)Nc1ccc(I)cc12`: the z-score in assay [1] is -0.525; in assay [2], -0.195 (inactive); in assay [3], -0.77 (inactive); in assay [5], 3.38 (inactive); in assay [6], 1.58 (inactive); in assay [7], -0.111 (inactive). For the same compound, the z-score is -1.14 (inactive) in assay [8] and -0.747 in [9]. Also, the values for the composite z-score in assay [4] and in [10] were 1.64 (inactive) and -0.0876, respectively.
Consider `Cc1ccc(S[C@]2(C(=O)NCCCN(C)C)CC(=O)N(Cc3ccccc3)[C@@H]2c2ccc(CO)cc2)cc1`, for which the z-score in assay [1] was -0.519; in [2] it was -0.686 (inactive); in assay [3] it was 0.833 (inactive); in assay [5], 0.317 (inactive); in assay [6], -0.358 (inactive); in assay [7] it was -0.194 (inactive). The values for the z-score in [8] and in assay [9] were -0.435 (inactive) and 0.63, respectively. Also, the figures for the composite z-score in [4] and in [10] were -0.336 (inactive) and -0.185, respectively.
For the compound `C=CCC(OC(C)=O)[C@@H]1[C@@H](N(Cc2cc3ccccc3o2)C(=O)c2cccc3ccccc23)c2cc(OCCCO)ccc2N1C(=O)Cc1ccc2ccccc2c1` (stereo not given in full), the z-score in [1] was -0.902; in assay [2], 0.272 (inactive); in assay [3], -0.411 (inactive); in assay [5], -0.735 (inactive); in [6], 0.481 (inactive); in [7], -0.741 (inactive). Also, the figures for the z-score in assay [8] and in assay [9] were -0.973 (inactive) and -0.276, respectively. The composite z-score in assay [4] was 0.449 (inactive); in [10], -0.0703.
For `[N-]=[N+]=NCc1ccccc1C[C@]1(C(=O)NCc2ccccc2)COC(c2ccc(OCCCO)cc2)=N1`, the z-score was -1.89 in assay [1]; 1.55 (inactive) in assay [2]; -5.64 (inactive) in assay [3]; 0.385 (inactive) in assay [5]; 3.06 (inactive) in assay [6]; 1.45 (inactive) in assay [7]. Further, the results for the z-score in assay [8] and in assay [9] were 0.376 (inactive) and -4.15, respectively. Besides, the composite z-score in assay [4] was 1.1 (inactive); in assay [10], 0.488.
For `C=CC[C@@]1(C(=O)NCCN2CCOCC2)N=C(c2ccc(OCCCO)cc2)O[C@@H]1c1ccccc1CN=[N+]=[N-]`, the z-score in assay [1] was -0.0014; in [2] it was -1.4 (inactive); in assay [3], 0.331 (inactive); in [5] it was 0.466 (inactive); in assay [6] it was -0.425 (inactive); in assay [7], 0.677 (inactive). Besides, the z-score in assay [8] was -0.498 (inactive); in assay [9], -0.354. Moreover, the composite z-score in [4] was 0.45 (inactive); in assay [10], 0.272.
On to `O=C(NCCN1CCOCC1)[C@@H]1c2ccccc2C(=O)N(Cc2cc(F)cc(C(F)(F)F)c2)[C@H]1c1ccc(CO)cc1`, for which the z-score in [1] was -0.375; in assay [2] it was -0.191 (inactive); in [3], 0.362 (inactive); in assay [5], -0.0807 (inactive); in assay [6] it was -0.64 (inactive); in assay [7] it was 0.552 (inactive). Also, the z-score in [8] was -0.232 (inactive); in assay [9], 0.419. Besides, the figures for the composite z-score in assay [4] and in [10] were -0.517 (inactive) and 0.0451, respectively.
`NC(=O)[C@@]1(CCS(=O)(=O)c2ccccc2)N=C(c2ccc(OCCCO)cc2)O[C@H]1c1ccccc1`: the z-score is -0.0687 in [1]; -1.38 (inactive) in [2]; 0.837 (inactive) in [3]; -0.73 (inactive) in [5]; -0.832 (inactive) in assay [6]; 0.818 (inactive) in [7]. Also, the z-score in [8] was 0.565 (inactive); in assay [9], 0.429. For the same compound, the values for the composite z-score in [4] and in [10] were -0.319 (inactive) and 0.0097, respectively.
For `CCCCC(=O)N(Cc1ccccc1F)[C@@H]1CC(C(=O)NCCO)=C[C@H](Oc2c(I)cc(CO)cc2OC)[C@H]1O`, the z-score in assay [1] was -0.796; in [2] it was -2.51 (inactive); in [3] it was -0.137 (inactive); in [5], -0.447 (inactive); in assay [6], 1.65 (inactive); in assay [7], 0.754 (inactive). Further, the z-score in assay [8] was 0.266 (inactive); in [9], -0.0533. In addition, the composite z-score in [4] was -1.63 (inactive); in assay [10], 0.344.
